ClpP mod – qHTS Assay for Activators of ClpP | purified B. subtilis ClpP, FRET peptide cleavage, 20 min | Potency, µM (top dose mostly 57.5 µM), without a hit: at the highest dose activity change, negative = active | 340,000 tested, 1.9% active; active means well fitted falling curve with a large enough effect; inconclusive means small, poorly fitted or top-dose-only effect; inactive means no such curve, though single readings can be large or run the other way; further: potency means the concentration at half of the fitted maximal effect; the source files actives as falling curves though it sought activators and does not explain the sign; nearly all actives have a fitted effect of over 65% in size
Target sequence (P80244 whole entry, looked up): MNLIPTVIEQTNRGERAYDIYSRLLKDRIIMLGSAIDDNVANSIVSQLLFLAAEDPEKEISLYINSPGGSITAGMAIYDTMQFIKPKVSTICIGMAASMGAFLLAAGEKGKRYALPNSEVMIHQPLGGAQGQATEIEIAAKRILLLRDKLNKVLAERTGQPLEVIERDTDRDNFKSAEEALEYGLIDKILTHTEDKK
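Buffer: 100 mM Tris/HCl pH8, 100 mM KCl, 0.05% low protease BSA, 2.5% glycerol, 0.01% Tween-20. ClpP 10 microg/mL final; 20 min RT; delta FRET normalized to ADEP and DMSO controls.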
D3 antag – qHTS of D3 Dopamine Receptor Antagonist: qHTS | D(3) dopamine receptor (Homo sapiens), P35462 | D3R cells, DiscoveRx beta-arrestin luminescence, antagonist mode; stronger effect = lower value | max response, negative = inhibition, % | 360,000 tested, 2.5% active; in the data active means max response below about -50%; inconclusive means no clear call, values can overlap the other calls; further: on the % scale 0 is the no-effect control and ±100 the full control effect
Target sequence (P35462 whole entry, looked up): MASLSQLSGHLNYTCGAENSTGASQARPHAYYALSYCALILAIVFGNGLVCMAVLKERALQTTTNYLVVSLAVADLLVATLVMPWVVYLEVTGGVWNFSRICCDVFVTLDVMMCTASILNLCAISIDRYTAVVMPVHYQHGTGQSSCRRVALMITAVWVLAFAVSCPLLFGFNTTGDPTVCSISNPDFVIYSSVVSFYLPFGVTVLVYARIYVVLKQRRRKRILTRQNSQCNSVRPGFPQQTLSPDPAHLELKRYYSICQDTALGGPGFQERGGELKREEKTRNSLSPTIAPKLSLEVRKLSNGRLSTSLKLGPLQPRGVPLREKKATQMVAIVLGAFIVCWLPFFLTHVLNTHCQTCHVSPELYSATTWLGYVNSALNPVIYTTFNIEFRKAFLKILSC
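Cells plated overnight at 1500 cells/well, then exposed to library compounds with dopamine controls for 90 minutes at 37 degrees C. DiscoveRx reagent added for 30–60 minutes at room temperature; luminescence read, quantitative HTS format.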
GLP1R ag – qHTS of GLP-1 Receptor Agonists; Glucagon-like peptide 1 receptor (Homo sapiens), P43220; HEK293 GLP-1R CRE-luciferase, luminescence, 4-6 h; cells express a hypersensitive GLP-1R form; Potency, µM (series often up to 45.6 µM), for inactives: at the highest dose activation, usual class: activators; 380,000 tested, 0.007% active; AID 624172, 2012; further: potency means the concentration at half of the fitted maximal effect; % of control where 0% means no effect
GLP1R cytotox – qHTS of GLP-1 Receptor Inverse Agonists: Cytotox Screen; HEK293 cAMP-luciferase reporter cells, luminescence, 24 h; Potency, µM (top dose mostly 38.3 µM), without a hit: at the top dose activity change, negative = inhibition, actives largely listed as inhibitors; 410,000 tested, 0.13% active; AID 624418, 2012;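 further: loss of luciferase light is scored as toxicity; potency means the concentration at half of the fitted maximal effect; on the % scale 0 is the no-effect control and ±100 the full control effect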
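Seeding density was 200 cells/uL; after overnight-length (12 h) culture, 23 nL compounds went on for 24 h at 37 °C. Readout used a luciferase detection reagent, luminescence taken after 12 min at room temperature.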
DRD3 agonist – qHTS of D3 Dopamine Receptor Agonist: qHTS; max activation, %; D3R DiscoveRx beta-arrestin cells, luminescence, 90 min; 410,000 tested, 0.58% active; D(3) dopamine receptor (Homo sapiens), P35462; in the data active means max activation above about 30%; further: 0% is about no effect
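Agonist-mode cell screen: cells plated at 1500/well and incubated overnight at 37 °C, then exposed to library compounds for 90 min at 37 °C. Detection reagent was added for 30–60 min at room temperature, and luminescence was read.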
GLP-1R inv ag – qHTS of GLP-1 Receptor Inverse Agonists (Inhibition Mode); Potency, µM (series often up to 38.3 µM), for the others: top-dose activity change, negative = inhibition, usual class: inhibitors; Glucagon-like peptide 1 receptor (Homo sapiens), P43220; HEK293 GLP-1R CRE-luciferase, luminescence, 24 h; GLP-1R form is constitutively active; 410,000 tested, 1.6% active; AID 624417, 2012; further: potency means the concentration at half of the fitted maximal effect; on the % scale 0 is the no-effect control and ±100 the full control effect; nearly all actives have a fitted effect of over 55% in size
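Cells are plated, allowed 12 hours at 37 deg C, then treated with compounds for 24 hr before luciferase detection reagent is added and luminescence is read after 12 min at room temperature. The HEK293 line carries constitutively active GLP-1R with a cAMP-responsive reporter.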
Active calls of the source: *; ? = inconclusive; . = no result given; [ ] = remark or other dose. A selection: hits, their analogues and other compounds. The true share with any hit is near 5.7%. Unless noted, the call rests on the fitted dose curve; in most records, active means well fitted curve in the direction sought with a large enough effect; inconclusive means small, poorly fitted or top-dose-only effect, or another doubt; inactive means no such curve, though single readings can be large; an effect the other way counts as inactive or inconclusive.

SMILES	ClpP mod	D3 antag	GLP1R ag	GLP1R cytotox	DRD3 agonist	GLP-1R inv ag
O=C1C(Cl)=C(N2CCC(C(=O)O)CC2)C(=O)c2ccccc21	1%	-53*	1%	5%	-7	67%
Cc1ccc(NC(=S)N(CCCN2CCCC(C)C2)Cc2ccco2)cc1C (centres undefined)	1%	-92*	-3%	?	-23	?
CCCCOC(=O)C1CN(c2ccccc2)N=C1C(=O)OCC (centres undefined)	?	-19	1%	13%	-5	10µM*
COc1ccc(C(CNC(=O)C(C)Oc2ccc(Br)cc2)N2CCOCC2)cc1 (centres undefined)	28µM*	-69*	1%	9%	-28	-5%
COc1ccc(C(=O)N2CCN(c3ccc(N4CCOCC4)nn3)CC2)cc1OC	25µM*	3	-3%	-2%	7	16%
O=C(O)c1ccc2oc(=O)c(S(=O)(=O)c3ccc(F)cc3)cc2c1	-10%	-3	-2%	95%	1	1%
CC(CC(=O)Nc1cccc(Cl)c1)c1ccccc1 (centres undefined)	14µM*	24	-3%	-7%	-6	?
N#C/C(=C\c1ccc(F)cc1)C(=O)NCC1CCCO1 (centres undefined)	0%	.	.	-1%	0	7%
CC1CC(C)CN(c2ccc(C(=O)NCc3ccc4c(c3)OCO4)cc2[N+](=O)[O-])C1 (centres undefined)	-3%	?	3%	-17%	-32	11µM*
CC(C)C1C(=O)N(Cc2cn(CCC3OCCCO3)nn2)CCS(=O)(=O)N1Cc1ccc(-c2ccc(Cl)c(Cl)c2)cc1 (centres undefined)	-5%	14	-2%	-30%	1	?
CCC(=O)N1CCc2cc(Br)cc(S(=O)(=O)CCC(=O)N(CC)Cc3ccccc3)c21	0%	.	.	-17%	-10	-13%
Cc1nc(Nc2ccc(Cl)cc2Cl)sc1C(=O)Nc1ccccc1	.	4	11%	-13%	5	10µM*
O=C(Cn1ncc2c3ccccc3n(Cc3cccc(Cl)c3)c2c1=O)NC1CCCCCC1	1%	.	.	-6%	0	?
NC(=O)c1sc2nc(N3CCOCC3)c3c(c2c1N)CCCC3	16µM*	-23	18%	13%	7	159%
Cc1ccc2[nH]cc(C(c3ccccc3)c3cccs3)c2c1 (centres undefined)	-5%	.	.	-13%	-6	10µM*
Cc1cc(N2CCCCC2)nc2ccc(NC(=O)c3cccc(F)c3)cc12	-5%	.	.	?	-11	11µM*
OC1(C#CCCN2CCCCC2)c2ccccc2-c2ccccc21	0%	-3	-3%	-9%[7.66 µM]	-7	-23%[7.66 µM]
COc1cccc(NC(=O)N(CCCN2CCOCC2)C(C)c2cc3cccc(OC)c3o2)c1 (centres undefined)	-1%	?	-6%	-1%	-14	?
Cc1cccc(C(=O)Nc2cccc(OCc3cc(=O)n4cc(C)sc4n3)c2)c1	1%	.	2%	1%	-5	-10%
CN(C)c1ccc(/C=N/Nc2nc3ccccc3o2)cc1	3%	0	0%	-22%	4	3.5µM*
COc1ccc(OC)c(Nc2nc3ccccc3nc2-n2nc(C)cc2C)c1	0%	.	.	29%	0	22%
O=C(CCN1CCCCCC1)Nc1cccc(F)c1	-2%	?	-1%	3%	-12	-14%
Cc1ccsc1CCN1C(=O)N(c2ccccc2)C(=O)C1CC(=O)Nc1ccc(Cl)cc1 (centres undefined)	-4%	.	.	-21%	-2	10µM*
COc1cn(CC(=O)Nc2ccc(C)cc2C)c(CN2CCCCC2)cc1=O	-2%	.	.	-1%	1	0%
CCOC(=O)c1cnc(Nc2nc3ccccc3o2)nc1CSc1ncccn1	-3%	-22	5%	?	9	0%
SMILES	ClpP mod	D3 antag	GLP1R ag	GLP1R cytotox	DRD3 agonist	GLP-1R inv ag
CN1CCN(C2=C(Cl)C(=O)c3ccccc3C2=O)CC1	98%	?	-12%	?	-20	?
COc1ccc(-n2c(C(C)n3nc(C)c([N+](=O)[O-])c3C)n[nH]c2=S)cc1 (centres undefined)	1%	-21	-1%	-4%	1	16%
Cc1cccc(NC(=S)NCc2ccc(F)cc2)c1	1%	4	4%	?	-2	?
CCOC(=O)N1CCC(N2CCN(c3ccccc3)CC2)CC1	-2%	8	2%	6%	35*	-14%
C=CCc1c(OC)ccc2ccc(=O)oc12	13%	-57*	19%	7%	-8	98%
CCCOc1ccc(-c2nnc(-c3ccco3)o2)cc1	40µM*	3	-16%	7%	-5	?
CC(=O)c1ccc(OCC(O)COc2ccc(C(C)=O)cc2)cc1	1%	-14	1%	12%	0	12%
COc1cccc(CN2CCN(C(=O)c3ccco3)CC2)c1	2%	-25	8%	3%	37*	-9%
CCOC(=O)c1sc2nc(N3CCOCC3)c3c(c2c1N)CC(C)(C)N(C)C3	7.1µM*	14	-4%	6%	3	8%
CC(=O)OC1CCC2(C)C(COc3ccc4ccc(=O)oc4c3)C(C)(O)CCC2C1(C)C (centres undefined)	13%	42	-1%	-16%	0	11µM*
COC(=O)c1cc2occc2n1Cc1nc(-c2ccccc2)oc1C	-1%	.	.	1%	5	-4%
Cc1ccc(N(Cc2ccccc2)C(=O)c2cccc(F)c2)cc1	-1%	4	14%	-6%	-21	?
O=c1c2c(n3cnnc3n1-c1ccccc1)-c1ccccc1CC21CCCC1	-5%	-23	6%	24%	1	18%
COc1ccc(CC(=O)Nc2cc(C)on2)cc1OC	-1%	7	-3%	-4%	-11	4%
Cc1nc2c(-c3ccc(F)cc3)c(C)nn2c(C)c1CCC(=O)NCc1ccc(Cl)cc1	-14%	.	0%	-2%	-8	-3%
CC(C)(C)C(C(=O)NCc1ccccc1)N1CCN(CCN2CCOCC2)CC1 (centres undefined)	-8%	-64*	.	3%	-18	-6%
CC1CCCN(C(c2cccs2)c2nnnn2Cc2ccccc2)C1 (centres undefined)	-1%	-12	6%	-3%	-5	11µM*
O=C(CCS(=O)(=O)c1cc2c3c(c1)CCN3C(=O)CC2)NCc1ccc(F)cc1	-3%	.	.	1%	2	10%
CCOC(=O)N1CCc2c(sc3nc(SC(C)C)n(N)c(=O)c23)C1	1%	0	16%	4%	31*	?
O=C(CS(=O)c1ccccc1[N+](=O)[O-])Oc1ccc(Br)cc1 (centres undefined)	.	6	0%	-3%	5	8%
O=C(COc1ccc(F)cc1)Nc1nnc(SCc2cc(=O)n3ccccc3n2)s1	-4%	.	.	-3%	-11	-4%
